Data on 7 molecules can be found in PubChem BioAssay (EPA / NIEHS).

Test [1] can be described thus: ATG_GLI_CIS: Attagene CIS-FACTORIAL HepG2 Assay for human Zinc Finger Protein GLI1 (AID 2282945). The following applies: HepG2, Attagene cis-factorial reporter mRNA, GLI element; actives raise or lower the signal. In outline:
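HepG2 cells transiently transfected with cis-promoter multiplexed reporter units report endogenous transcription factor activity. After 24 h chemical exposure, reporter mRNA was quantified by RT-PCR, 6-FAM labelling, HpaI digestion and capillary electrophoresis, with bidirectional fitting against DMSO.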

A short description of test [2]: ATG_ISRE_CIS: Attagene CIS-FACTORIAL HepG2 Assay for human Interferon Regulatory Factor 1 (IRF1) binding to an Interferon-Stimulated Response Element (ISRE) (AID 2282948). The following applies: HepG2 ISRE cis-reporter (Attagene), mRNA transcription readout; actives raise or lower the signal. In outline:
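Signal reflects induction or loss of ISRE-linked reporter mRNA in transiently transfected HepG2 cells after a 24 h treatment, detected by fluorescent RT-PCR fragments on capillary electrophoresis and normalised to DMSO.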

The nature of test [3]: ATG_M_32_CIS: Attagene CIS-FACTORIAL HepG2 Assay for M32 Transcription Factor (Internal Marker) (AID 2282949).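 Further: background control marker of the multiplexed CIS panel rather than a real target.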 To be noted: HepG2 Attagene cis-factorial M32 reporter, mRNA; actives raise or lower the signal. In outline:
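Transient MRTU transfection of HepG2; 24 h compound treatment; TriZol RNA, oligo(dT) RT, reporter PCR, 6-FAM primer extension, HpaI cut, CE. Gain/loss of signal vs DMSO.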

Test [4] is described as follows: ATG_M_06_CIS: Attagene CIS-FACTORIAL HepG2 Assay for M06 Transcription Factor (Internal Marker) (AID 2282950). To be noted: HepG2 Attagene CIS-FACTORIAL M06 internal marker reporter; actives raise or lower the signal. The method, boiled down:
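HepG2 cells transiently transfected with cis-regulated multiple reporter transcription units were exposed to chemical for 24 h; reporter mRNA was quantified by RT-PCR, 6-FAM primer labelling, HpaI digestion and capillary electrophoresis, fitted bidirectionally against DMSO.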

The target in test [5] is Hypoxia-inducible factor 1-alpha (Homo sapiens) (UniProt Q16665). The test is described as follows: ATG_HIF1a_CIS: Attagene CIS-FACTORIAL HepG2 Assay for human Hypoxia Inducible Factor 1 (HIF1A) (AID 2282951). To be noted: HepG2 Attagene cis-factorial HIF1a reporter transcription; actives raise or lower the signal. In outline:
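Activity is fitted in both directions relative to DMSO. Reporter transcripts are read by RT-PCR, fluorescent primer extension and capillary electrophoresis after 24 h chemical treatment. The cells are HepG2 carrying transiently transfected cis-element-driven reporter units responding to endogenous factors.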

A short description of test [6]: ATG_MRE_CIS: Attagene CIS-FACTORIAL HepG2 Assay for human Metal Responsive Element (MRE) (AID 2282954). To be noted: HepG2 MRE cis-reporter transcription, Attagene multiplex; actives raise or lower the signal. The method, boiled down:
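Readout: capillary electrophoresis of 6-FAM-labelled, HpaI-digested RT-PCR reporter products. System: HepG2 cells carrying transient multiplexed cis reporters, dosed 24 h. Analysis: bidirectional fit, DMSO baseline.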

A short description of test [7]: ATG_PBREM_CIS: Attagene CIS-FACTORIAL HepG2 Assay for human Phenobarbital-responsive Enhancer Module (PBREM) (AID 2282955). To be noted: HepG2 PBREM cis-reporter, Attagene multiplexed transcription; actives raise or lower the signal. In outline: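 Endogenous transcription factor activity was read from reporter transcripts in transiently transfected human HepG2 liver cells after 24 h dosing. RT-PCR products were fluorescently labelled, HpaI-cut and sized by capillary electrophoresis; activity fitted bidirectionally against DMSO baseline.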

The target of test [8] is Paired box protein Pax-6 (Homo sapiens) (UniProt P26367). As to the kind of experiment: ATG_Pax6_CIS: Attagene CIS-FACTORIAL HepG2 Assay for human Paired Box 6 (PAX6) (AID 2282956). To be noted: HepG2 CIS-FACTORIAL PAX6 reporter transcription, RNA readout; actives raise or lower the signal. The method, boiled down: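 Values derive from bidirectional curve fitting of reporter mRNA signal relative to DMSO. HepG2 cells bearing transfected cis-regulated MRTUs were exposed for 24 h; transcripts were read by RT-PCR and capillary electrophoresis.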

Test [9] is described as follows: ATG_PXRE_CIS: Attagene CIS-FACTORIAL HepG2 Assay for human Pregnane X Receptor Element (PXRE) (AID 2282957). The following applies: HepG2 Attagene CIS-FACTORIAL PXRE reporter, mRNA; actives raise or lower the signal. The method, boiled down: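 Endogenous transcription factor activity in HepG2 was gauged through induction of reporter mRNA driven by a cis-regulating promoter element, sampled 24 h post-treatment. Activity was fitted in both directions against DMSO negative control.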

A short description of test [10]: ATG_PPRE_CIS: Attagene CIS-FACTORIAL HepG2 Assay for human Peroxisome Proliferator-activated Response Element (PPRE) (AID 2282958). The following applies: HepG2 PPRE cis-element reporter, Attagene transcription factor profiling; actives raise or lower the signal. In outline:
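Endogenous PPRE-driven transcription is measured in HepG2 cells carrying transfected multi-reporter constructs. Reporter transcripts are quantified by RT-PCR, HpaI digestion and capillary electrophoresis 24 h after dosing. DMSO baseline, bidirectional fit.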

Test [11] is described as follows: ATG_RORE_CIS: Attagene CIS-FACTORIAL HepG2 Assay for human RAR-related Orphan Receptor Element (RORE) (AID 2282959). To be noted: HepG2 Attagene cis-factorial RORE reporter, mRNA; actives raise or lower the signal. In outline:
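RORE reporter transcripts reflecting endogenous factor activity were read after 24 h compound exposure of transfected HepG2 cells, using reverse transcription, PCR, fluorescent labelling and capillary electrophoresis sizing. Gain or loss fitted against DMSO.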

Test [12] in a line: ATG_Sox_CIS: Attagene CIS-FACTORIAL HepG2 Assay for human SRY-box transcription factor (SOX) (AID 2282960). To be noted: HepG2 Attagene cis-factorial SOX reporter, mRNA; actives raise or lower the signal. The method, boiled down:
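Reporter transcripts, measured by RT-PCR and capillary electrophoresis of labelled fragments, report endogenous SOX transcription factor activity. Transiently transfected human HepG2 cells receive chemical for 24 h; changes in either direction are fitted relative to DMSO.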

In test [13] the target is Transcription factor Sp1 (Homo sapiens) (UniProt P08047). As to the kind of experiment: ATG_Sp1_CIS: Attagene CIS-FACTORIAL HepG2 Assay for human Specificity Protein 1 (Sp1) (AID 2282961). To be noted: HepG2 Sp1 cis-reporter transcription, actives raise or lower the signal. In outline:
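Read-out is reporter transcript level, measured by RT-PCR and fluorescent capillary electrophoresis after 24 h chemical treatment. System: transiently transfected HepG2 cells reporting endogenous transcription factor activity; gain or loss fitted against DMSO baseline.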

Test [14] concerns the target Signal transducer and activator of transcription 3 (Homo sapiens) (UniProt P40763). The test is described as follows: ATG_STAT3_CIS: Attagene CIS-FACTORIAL HepG2 Assay for human Signal Transducer and Activator of Transcription 3 (STAT3) (AID 2282963). The following applies: HepG2, Attagene cis-factorial STAT3 reporter transcription; actives raise or lower the signal. In outline:
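Uses human liver HepG2 transiently carrying cis-regulated reporter transcription units. Following 24 h dosing, reporter mRNA induction was detected by RT-PCR and capillary electrophoresis, analysed bidirectionally versus DMSO.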

The nature of test [15]: ATG_TA_CIS: Attagene CIS-FACTORIAL HepG2 Assay for human TA Basal Promoter (AID 2282964). The following applies: HepG2 Attagene CIS-factorial TA basal promoter reporter; actives raise or lower the signal. The method, boiled down:
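HepG2 cells transiently transfected with multiplexed cis-promoter reporter units, dosed 24 h. Reporter mRNA measured by RT-PCR, 6-FAM labelling, HpaI digestion and capillary electrophoresis; bidirectional fit versus DMSO baseline, serving as background control.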

Test [16] concerns the target Hepatocyte nuclear factor 6 (Homo sapiens) (UniProt Q9UBC0). The test is described as follows: ATG_HNF6_CIS: Attagene CIS-FACTORIAL HepG2 Assay for human Hepatocyte Nuclear Factor 6 (HNF6) (AID 2282952). The following applies: HepG2 Attagene cis-factorial HNF6 reporter transcription; actives raise or lower the signal. In outline: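 Endogenous transcription factor activity in human HepG2 liver cells was captured through cis-regulated reporter constructs. After 24 h treatment, reporter mRNA was measured by RT-PCR with capillary electrophoresis, and activity was fitted in both directions relative to DMSO.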

The target of test [17] is Heat shock factor protein 1 (Homo sapiens) (UniProt Q00613). As to the kind of experiment: ATG_HSE_CIS: Attagene CIS-FACTORIAL HepG2 Assay for human Heat Shock Transcription Factor 1 (HSE) (AID 2282953). The following applies: HepG2 HSE cis-reporter, Attagene RNA transcription; actives raise or lower the signal. In outline:
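HepG2 cells transiently transfected with multiple reporter transcription units under cis-regulatory promoter control, measuring endogenous transcription factor activity. After 24 h chemical exposure, reporter mRNA quantified by RT-PCR, fluorescent labelling, HpaI digestion and capillary electrophoresis; bidirectional fit versus DMSO.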

A short description of test [18]: ATG_SREBP_CIS: Attagene CIS-FACTORIAL HepG2 Assay for human Sterol Regulatory Element Binding (SREBP) (AID 2282962). The following applies: HepG2 Attagene cis-factorial SREBP reporter, mRNA; actives raise or lower the signal. The method, boiled down: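 Values derive from bidirectional curve fitting with DMSO as baseline. The underlying measurement is reporter mRNA from cis-element-regulated units in transiently transfected HepG2, quantified by RT-PCR and capillary electrophoresis after 24 h exposure.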

The source made the active and inactive calls. How the source made its calls: active means hit-call score of the fitted dose curve at least 0.9, where 1 is the maximum; inactive means score below 0.9.

Sequence of Hypoxia-inducible factor 1-alpha (Homo sapiens) (Q16665 whole entry, looked up): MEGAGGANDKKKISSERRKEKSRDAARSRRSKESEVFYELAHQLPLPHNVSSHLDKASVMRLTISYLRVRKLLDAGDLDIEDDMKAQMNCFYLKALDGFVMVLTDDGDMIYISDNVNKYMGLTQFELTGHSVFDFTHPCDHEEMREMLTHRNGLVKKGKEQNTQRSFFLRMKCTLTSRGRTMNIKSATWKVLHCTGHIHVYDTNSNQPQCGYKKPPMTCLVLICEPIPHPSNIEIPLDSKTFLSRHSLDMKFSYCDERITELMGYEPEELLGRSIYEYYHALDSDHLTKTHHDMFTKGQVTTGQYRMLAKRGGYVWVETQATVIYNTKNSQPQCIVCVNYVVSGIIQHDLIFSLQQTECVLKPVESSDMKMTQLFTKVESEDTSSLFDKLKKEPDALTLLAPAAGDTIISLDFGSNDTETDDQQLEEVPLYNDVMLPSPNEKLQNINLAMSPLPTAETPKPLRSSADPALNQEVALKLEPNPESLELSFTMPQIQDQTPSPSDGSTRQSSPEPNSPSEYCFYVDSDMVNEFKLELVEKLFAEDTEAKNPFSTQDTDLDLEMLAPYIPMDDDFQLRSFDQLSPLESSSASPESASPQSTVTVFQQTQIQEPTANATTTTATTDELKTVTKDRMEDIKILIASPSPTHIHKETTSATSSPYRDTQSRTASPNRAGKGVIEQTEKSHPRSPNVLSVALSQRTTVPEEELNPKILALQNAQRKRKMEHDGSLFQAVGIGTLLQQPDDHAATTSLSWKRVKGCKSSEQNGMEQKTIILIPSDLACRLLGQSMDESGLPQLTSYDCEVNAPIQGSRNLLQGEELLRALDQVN
Sequence of Heat shock factor protein 1 (Homo sapiens) (Q00613 whole entry, looked up): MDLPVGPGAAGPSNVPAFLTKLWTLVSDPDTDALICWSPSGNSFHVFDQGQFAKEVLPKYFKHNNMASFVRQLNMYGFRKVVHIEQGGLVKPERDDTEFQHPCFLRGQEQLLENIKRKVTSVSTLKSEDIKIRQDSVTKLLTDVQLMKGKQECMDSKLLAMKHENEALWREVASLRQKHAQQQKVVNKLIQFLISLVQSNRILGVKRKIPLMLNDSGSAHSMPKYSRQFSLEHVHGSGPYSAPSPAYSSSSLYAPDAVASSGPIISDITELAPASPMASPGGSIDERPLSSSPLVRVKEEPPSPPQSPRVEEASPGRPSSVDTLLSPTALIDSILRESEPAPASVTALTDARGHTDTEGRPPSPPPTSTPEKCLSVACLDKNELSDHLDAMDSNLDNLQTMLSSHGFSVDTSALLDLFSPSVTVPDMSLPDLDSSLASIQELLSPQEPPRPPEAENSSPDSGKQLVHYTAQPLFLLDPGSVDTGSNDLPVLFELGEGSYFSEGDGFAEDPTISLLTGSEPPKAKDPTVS
Sequence of Hepatocyte nuclear factor 6 (Homo sapiens) (Q9UBC0 whole entry, looked up): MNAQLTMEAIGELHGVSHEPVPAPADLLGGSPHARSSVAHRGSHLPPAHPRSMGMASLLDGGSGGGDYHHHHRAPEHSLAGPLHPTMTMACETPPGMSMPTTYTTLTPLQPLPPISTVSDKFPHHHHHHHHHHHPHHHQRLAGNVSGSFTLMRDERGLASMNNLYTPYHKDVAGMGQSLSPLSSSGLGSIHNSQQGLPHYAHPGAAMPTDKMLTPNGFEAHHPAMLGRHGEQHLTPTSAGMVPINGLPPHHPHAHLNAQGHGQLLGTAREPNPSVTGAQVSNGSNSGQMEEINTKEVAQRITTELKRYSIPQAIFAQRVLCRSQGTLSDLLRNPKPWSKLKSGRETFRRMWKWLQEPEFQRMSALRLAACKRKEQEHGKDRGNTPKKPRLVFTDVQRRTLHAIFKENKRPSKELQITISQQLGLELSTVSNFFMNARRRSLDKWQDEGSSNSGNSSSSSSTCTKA
Sequence of Paired box protein Pax-6 (Homo sapiens) (P26367 whole entry, looked up): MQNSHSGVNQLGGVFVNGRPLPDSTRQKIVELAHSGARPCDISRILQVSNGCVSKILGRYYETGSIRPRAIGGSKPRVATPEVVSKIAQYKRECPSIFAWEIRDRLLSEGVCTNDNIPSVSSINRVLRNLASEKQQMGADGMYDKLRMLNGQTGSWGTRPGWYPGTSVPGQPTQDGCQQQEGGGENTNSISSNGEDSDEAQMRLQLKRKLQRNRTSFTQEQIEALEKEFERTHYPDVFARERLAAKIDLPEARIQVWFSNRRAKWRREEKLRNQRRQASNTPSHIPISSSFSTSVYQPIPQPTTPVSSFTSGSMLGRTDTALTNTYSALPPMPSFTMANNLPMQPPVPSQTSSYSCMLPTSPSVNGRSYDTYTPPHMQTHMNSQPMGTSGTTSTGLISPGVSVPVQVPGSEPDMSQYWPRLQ
Sequence of Signal transducer and activator of transcription 3 (Homo sapiens) (P40763 whole entry, looked up): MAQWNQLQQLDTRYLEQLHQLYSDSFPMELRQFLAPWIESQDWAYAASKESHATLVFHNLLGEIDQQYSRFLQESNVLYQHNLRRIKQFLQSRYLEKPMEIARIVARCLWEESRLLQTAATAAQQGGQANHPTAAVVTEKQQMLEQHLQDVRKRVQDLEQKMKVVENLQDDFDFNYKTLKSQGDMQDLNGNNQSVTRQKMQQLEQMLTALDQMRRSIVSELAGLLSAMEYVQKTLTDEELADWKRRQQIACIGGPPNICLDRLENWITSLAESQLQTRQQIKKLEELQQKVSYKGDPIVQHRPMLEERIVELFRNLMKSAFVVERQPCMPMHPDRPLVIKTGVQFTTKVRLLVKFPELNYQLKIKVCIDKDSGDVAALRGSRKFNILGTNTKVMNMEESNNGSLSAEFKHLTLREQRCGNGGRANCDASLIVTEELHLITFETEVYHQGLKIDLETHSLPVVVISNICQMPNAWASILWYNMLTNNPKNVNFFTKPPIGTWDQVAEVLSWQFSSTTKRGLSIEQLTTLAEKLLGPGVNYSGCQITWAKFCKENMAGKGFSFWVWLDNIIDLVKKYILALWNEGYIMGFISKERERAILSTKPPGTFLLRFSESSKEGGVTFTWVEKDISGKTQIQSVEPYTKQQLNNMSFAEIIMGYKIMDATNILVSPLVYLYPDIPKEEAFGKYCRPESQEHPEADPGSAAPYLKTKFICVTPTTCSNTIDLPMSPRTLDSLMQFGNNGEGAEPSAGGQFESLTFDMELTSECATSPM
Sequence of Transcription factor Sp1 (Homo sapiens) (P08047 whole entry, looked up): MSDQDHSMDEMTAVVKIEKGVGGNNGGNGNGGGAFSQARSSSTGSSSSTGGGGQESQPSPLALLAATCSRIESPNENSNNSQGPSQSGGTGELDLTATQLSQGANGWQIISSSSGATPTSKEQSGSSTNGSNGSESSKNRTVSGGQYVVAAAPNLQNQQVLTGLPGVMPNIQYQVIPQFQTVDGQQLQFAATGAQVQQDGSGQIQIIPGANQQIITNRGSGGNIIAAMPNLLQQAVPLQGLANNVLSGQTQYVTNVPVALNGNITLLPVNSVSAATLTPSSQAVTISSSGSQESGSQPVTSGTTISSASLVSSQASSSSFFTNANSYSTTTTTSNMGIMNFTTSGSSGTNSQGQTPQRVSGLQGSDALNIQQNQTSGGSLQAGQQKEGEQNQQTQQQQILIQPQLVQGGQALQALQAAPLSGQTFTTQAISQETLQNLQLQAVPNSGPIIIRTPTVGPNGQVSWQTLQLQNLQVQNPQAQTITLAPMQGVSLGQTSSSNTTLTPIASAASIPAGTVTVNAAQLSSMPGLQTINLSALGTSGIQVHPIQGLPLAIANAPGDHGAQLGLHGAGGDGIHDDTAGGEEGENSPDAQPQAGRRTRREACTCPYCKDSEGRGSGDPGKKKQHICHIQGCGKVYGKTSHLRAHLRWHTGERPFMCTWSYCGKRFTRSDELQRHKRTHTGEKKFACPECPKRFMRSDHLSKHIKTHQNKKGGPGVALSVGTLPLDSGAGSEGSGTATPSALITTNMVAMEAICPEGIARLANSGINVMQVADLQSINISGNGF

In the case of `CC(C)CCCC(C)(C)O`, the call in test [1], in test [2], in [3], in test [4], in [5] and in [6] was inactive. Besides, the result in test [7], in [8], in test [9], in test [10], in [11] and in test [12] was inactive. The call in test [13], in [14] and in [15] was inactive.

As to `OCCN1CCOCC1`, the call in [1], in test [3], in [4], in [5], in [16] and in [17] was inactive. In addition, the molecule was classed as inactive in test [6], in test [7], in test [9], in test [10], in [11] and in [12]. Besides, the molecule was classed as inactive in test [13], in test [18], in [14] and in test [15].

Consider `ClCCOCCOCCCl`, for which the call in test [1], in test [2], in test [3], in test [4], in [5] and in test [17] was inactive. The molecule was classed as inactive in test [6], in test [8], in [9], in test [10], in [11] and in test [12]. In addition, the molecule was called inactive in test [13], in test [18], in test [14] and in test [15].

As a reminder, the AC50 is the midpoint of the concentration-response curve, whichever way the signal moves. Regarding `CC(C)=CC(=O)O`, the molecule was called inactive in [1], in test [2], in [3], in [4], in [5] and in test [17]. Moreover, the molecule was called inactive in [6], in [8], in test [10], in test [11], in test [12] and in test [18]. In addition, the molecule was called inactive in test [14] and in test [15]. In addition, the AC50 in test [9] was 99.5 µM (active).

In the case of `CC/C=C\CCCCO`, the molecule was called inactive in test [1], in test [3], in test [4], in test [5], in test [16] and in test [17]. Further, the call in test [6], in test [8], in test [9], in test [11], in test [12] and in test [13] was inactive. Further, the outcome in test [18], in test [14] and in [15] was inactive.

On to `CC(=O)CC(C)(C)C1CCCCC1`, for which the molecule was classed as inactive in [1], in test [2], in test [3], in [4], in test [16] and in test [17]. The result in test [6], in test [7], in [8], in test [10], in [11] and in [12] was inactive. The outcome in test [13], in [14] and in test [15] was inactive. Moreover, the AC50 in [9] was 30.7 µM (active).

For `CC1=CC[C@@H]2C[C@H]1C2(C)C`, the result in test [1], in [3], in test [4], in test [5], in test [16] and in test [17] was inactive. The outcome in test [6], in test [8], in [9], in test [10], in [11] and in test [12] was inactive. The molecule was called inactive in test [13], in test [18], in test [14] and in test [15].
